Records with an inconclusive call do not appear. Active and inactive are the calls of the source. Unless noted, the call rests on the fitted dose curve; in most records, active means well fitted curve in the direction sought with a large enough effect in the repeat runs; inconclusive means weak or mixed curves; inactive means no such curve, though single readings can be large; an effect the other way counts as inactive or inconclusive.
Legend:
[1] = qHTS assay to identify small molecule agonists of the hypoxia (HIF-1) signaling pathway - cell viability counter screen (AID 1224844; calls by dose curve; further: nearly all actives have a fitted effect of over 50% in size; further: potency means the concentration at half of the fitted maximal effect)
Outline: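 Cytotoxicity was measured in parallel with the HRE-driven beta-lactamase readout: after 17 hrs of compound exposure at 37C, HRE-bla ME-180 cells received CellTiter-Glo and luminescence was recorded 30 min later.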

[2] = qHTS assay to identify small molecule agonists of H2AX (AID 1224845; active means well fitted activation curve with a large enough effect in the signal ratio in the repeat runs, not every such curve was filed as active; the % refers to the signal ratio)
Outline: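 Wild-type CHO-K1 cells plated overnight, then exposed 3 hr at 37C to compounds at 15 concentrations (0.76% DMSO). Lysed, then HTRF anti-pH2AX(S139)-cryptate/anti-H2AX-d2 detection after 24 hr at room temperature; emissions 665 and 620 nm.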

[3] = qHTS assay to identify small molecule agonists of the hypoxia (HIF-1) signaling pathway (AID 1224846; active means well fitted activation curve with a large enough effect in the signal ratio in the repeat runs, not every such curve was filed as active; the % refers to the signal ratio)
Outline: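 Compounds from the Tox21 10K library, dissolved in DMSO, are tested for induction of a hypoxia response element–controlled beta-lactamase reporter in ME-180 cells. Exposure lasts 17 hrs at 37C after a 5 hr settling period, followed by CCF4-AM FRET substrate.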

[4] = qHTS assay to identify small molecule agonists of H2AX - cell viability counter screen (AID 1224847; calls by dose curve; further: nearly all actives have a fitted effect of over 30% in size; further: potency means the concentration at half of the fitted maximal effect)
Outline: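 CHO-K1 wt, 1000 cells/well, o/n 37C; cpds 15 conc, 3 h 37C, 0.76% DMSO; CellTiter-Glo, 30 min RT, luminescence.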

[5] = qHTS assay to identify small molecule antagonists of the estrogen related receptor (ERR) signaling pathway from Tox21 library (AID 1224848); further: nearly all actives have a fitted effect of over 50% in size; further: potency means the concentration at half of the fitted maximal effect
Outline: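 Tox21 10K compounds in DMSO tested for ERR pathway antagonism in NTP's ERR cell line; 18 h, 37 C exposure; ONE-Glo luminescence.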

[6] = qHTS assay to identify small molecule agonists of the estrogen related receptor (ERR) signaling pathway from Tox21 library (AID 1224849; calls by dose curve; further: nearly all actives have a fitted effect of over 15% in size); settings: ERR reporter cell line, ONE-Glo luciferase, 18 h; at 92.4 µM (top of the series) unless noted
Outline: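 Cells carrying the ERR reporter were plated and allowed to settle for 6 h, exposed to library compounds for 18 h at 37 C, then lysed with ONE-Glo and luminescence measured.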

[7] = qHTS RealTime-Glo MT Cell Viability Assay in HepG2 cells - 24 hour (AID 1224867); further: nearly all actives have a fitted effect of over 50% in size
Outline: (§1)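 HepG2 suspension premixed with RealTime-Glo reagents is plated at 600 cells per well and left 5 h at 37 C/5% CO2. Compounds in DMSO then go in, and bioluminescence reflecting viable cell number is recorded over 40 h.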

[8] = qHTS RealTime-Glo MT Cell Viability Assay in HEK293 cells - 32 hour (AID 1224868); further: nearly all actives have a fitted effect of over 50% in size; further: potency means the concentration at half of the fitted maximal effect
Outline: (§2)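 Reads taken at 0, 8, 16, 24, 32 and 40 h from the same wells. HEK293 cells (600/well) carried RealTime-Glo reagents from seeding, with compound added after a 5 h settle at 37 C.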

[9] = A CellTox Green Cytotoxicity Assay to monitor cytotoxicity in HEK293 cells - 0 hour (AID 1224869); further: nearly all actives have a fitted effect of over 50% in size
Outline: (§3)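 Cells (HEK293, 600/well) and dye reagent are dispensed together. After 5 h at 37 C, 23 nL compound is pinned in. Plates stay at 37 C for 40 h with fluorescence read at 0h, 8h, 16h, 24h, 32h and 40h.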

[10] = qHTS RealTime-Glo MT Cell Viability Assay in HepG2 cells - 40 hour (AID 1224870); further: nearly all actives have a fitted effect of over 50% in size
Outline: (§4)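 HepG2 cells mixed with RealTime-Glo MT reagents (NanoLuc plus cell-permeant prosubstrate) were seeded at 600 cells/well, incubated 5 h at 37 C/5% CO2, then pinned with compounds in DMSO; nonlytic luminescence tracked viability during 40 h treatment.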

[11] = A CellTox Green Cytotoxicity Assay to monitor cytotoxicity in HEK293 cells - 40 hour (AID 1224871); further: nearly all actives have a fitted effect of over 45% in size
Outline: as §3

[12] = qHTS RealTime-Glo MT Cell Viability Assay in HEK293 cells - 16 hour (AID 1224872)
Outline: as §2

[13] = qHTS RealTime-Glo MT Cell Viability Assay in HepG2 cells - 8 hour (AID 1224873); further: nearly all actives have a fitted effect of over 55% in size
Outline: as §4

[14] = qHTS RealTime-Glo MT Cell Viability Assay in HEK293 cells - 40 hour (AID 1224874); settings: RealTime-Glo luminescence; max response: hits give low values; further: nearly all actives have a fitted effect of over 50% in size; further: potency means the concentration at half of the fitted maximal effect
Outline: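 Real-time viability in HEK293: signal arises when living cells convert a prosubstrate for NanoLuc in the medium, so luminescence tracks viable cell number. Compound (23 nL, DMSO) added 5 h post-seeding; kinetic reads at 0–40 h, 37 C.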

[15] = A CellTox Green Cytotoxicity Assay to monitor cytotoxicity in HEK293 cells - 24 hour (AID 1224875); further: nearly all actives have a fitted effect of over 45% in size
Outline: as §3

[16] = A CellTox Green Cytotoxicity Assay to monitor cytotoxicity in HepG2 cells - 16 hour (AID 1224876); further: nearly all actives have a fitted effect of over 45% in size
Outline: (§5)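 Cells and non-lytic dye reagent are dispensed together (600 HepG2 cells/well) and incubated 5 h before DMSO compound transfer. Kinetic fluorescence is then recorded in the same wells during 40 h at 37 C.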

[17] = qHTS RealTime-Glo MT Cell Viability Assay in HepG2 cells - 32 hour (AID 1224877); further: nearly all actives have a fitted effect of over 55% in size
Outline: as §1

[18] = A CellTox Green Cytotoxicity Assay to monitor cytotoxicity in HepG2 cells - 24 hour (AID 1224878); further: nearly all actives have a fitted effect of over 45% in size
Outline: as §5

[19] = A CellTox Green Cytotoxicity Assay to monitor cytotoxicity in HepG2 cells - 40 hour (AID 1224879); further: nearly all actives have a fitted effect of over 40% in size
Outline: as §5
On the % scale 0 is the no-effect control and ±100 the full control effect.

c1ccc(C2CC2)c(OCC2=NCCN2)c1
inactive: Potency [1] | Potency [2] | outcome [3] | Potency [4] | Potency [5] | activity change, positive = activation [6] 4.99% [at 42.5 µM] | Potency [7] | Potency [8] | Potency [9] | Potency [10] | Potency [11] | Potency [12] | Potency [13] | max response [14] 3.13% | Potency [15] | Potency [16] | Potency [17] | Potency [18] | Potency [19]

O=C1NCN(c2ccccc2)C12CCN(CCCOc1ccc(F)cc1)CC2
inactive: Potency [1] | Potency [2] | Potency [5] | activity change, positive = activation [6] -8.92% [at 42.5 µM] | Potency [9] | Potency [10] | Potency [13] | Potency [15] | Potency [16] | Potency [17]

CCO[C@H]1O[C@@H]2OC3(C)CC[C@H]4[C@H](C)CC[C@@H]([C@H]1C)[C@@]24OO3
active: Potency [5] 0.531 µM
inactive: Potency [1] | outcome [3] | Potency [4] | activity change, positive = activation [6] -53.8% [at 42.5 µM] | Potency [7] | Potency [8] | Potency [9] | Potency [10] | Potency [11] | Potency [12] | Potency [13] | max response [14] -21.5% | Potency [15] | Potency [16] | Potency [17] | Potency [18] | Potency [19]

O=Cc1ccc(Cl)cc1Cl
inactive: Potency [1] | Potency [2] | outcome [3] | Potency [5] | activity change, positive = activation [6] -10.7% | Potency [7] | Potency [8] | Potency [9] | Potency [10] | Potency [11] | Potency [12] | Potency [13] | max response [14] -1.06% | Potency [15] | Potency [16] | Potency [17] | Potency [18] | Potency [19]

O=C(C(Cl)(Cl)Cl)C(Cl)(Cl)Cl
inactive: Potency [1] | Potency [2] | outcome [3] | Potency [7] | Potency [8] | Potency [9] | Potency [10] | Potency [11] | Potency [12] | Potency [13] | max response [14] -7.45% | Potency [15] | Potency [16] | Potency [18]

Cc1ccccc1CCl
inactive: Potency [1] | Potency [2] | outcome [3] | Potency [5] | activity change, positive = activation [6] 7.48% | Potency [7] | Potency [8] | Potency [9] | Potency [10] | Potency [11] | Potency [12] | Potency [13] | max response [14] -6.69% | Potency [15] | Potency [16] | Potency [17] | Potency [18] | Potency [19]

COCC(C)N(C(=O)CCl)c1c(C)csc1C (stereo not drawn)
inactive: Potency [1] | Potency [2] | outcome [3] | Potency [4] | activity change, positive = activation [6] -54.8% | Potency [7] | Potency [8] | Potency [9] | Potency [10] | Potency [11] | Potency [12] | Potency [13] | max response [14] 17.2% | Potency [15] | Potency [16] | Potency [17] | Potency [18]
active: Potency [5] 27.3 µM

O=C(Nc1ccccc1)Nc1ccnc(Cl)c1
active: Potency [5] 24.3 µM | Potency [8] 19.5 µM | Potency [14] 19.5 µM
inactive: Potency [1] | Potency [2] | activity change, positive = activation [6] -55.6% | Potency [7] | Potency [9] | Potency [11] | Potency [13] | Potency [15] | Potency [16] | Potency [17] | Potency [18]

O=S(=O)(O)C(F)(F)C(F)(F)C(F)(F)C(F)(F)F
inactive: Potency [1] | Potency [2] | Potency [7] | Potency [9] | Potency [10] | Potency [11] | Potency [13] | Potency [15] | Potency [17] | Potency [18] | Potency [19]

CC1(C)[C@H](C=C(Cl)Cl)[C@@H]1C(=O)O[C@@H](C#N)c1cccc(Oc2ccccc2)c1
inactive: Potency [1] | Potency [2] | outcome [3] | Potency [4] | Potency [7] | Potency [8] | Potency [9] | Potency [10] | Potency [11] | Potency [12] | Potency [13] | max response [14] 0.601% | Potency [15] | Potency [16] | Potency [17] | Potency [18]

CCCCCCCCCC(=O)O[C@H]1CC[C@H]2[C@@H]3CCC4=CC(=O)CC[C@@H]4[C@H]3CC[C@]12C
inactive: Potency [1] | Potency [2] | Potency [7] | Potency [8] | Potency [9] | Potency [10] | Potency [11] | Potency [12] | Potency [13] | max response [14] 3.16% | Potency [15] | Potency [16] | Potency [17] | Potency [18] | Potency [19]

O=C(NC(=O)c1c(F)cccc1F)Nc1cc(Cl)c(Oc2ncc(C(F)(F)F)cc2Cl)c(Cl)c1
inactive: Potency [1] | Potency [2] | outcome [3] | Potency [4] | Potency [9] | Potency [10] | Potency [11] | Potency [13] | Potency [15] | Potency [16] | Potency [17] | Potency [18] | Potency [19]

O=[N+]([O-])c1ccc(F)c([N+](=O)[O-])c1
inactive: Potency [2] | activity change, positive = activation [6] -38.2% | Potency [7] | Potency [9] | Potency [10] | Potency [11] | Potency [13] | Potency [15] | Potency [16] | Potency [17] | Potency [18] | Potency [19]
active: Potency [1] 12.4 µM | Potency [4] 57.2 µM | Potency [5] 43.7 µM

COc1c(C(C)(C)C)cc([N+](=O)[O-])c(C)c1[N+](=O)[O-]
inactive: Potency [1] | Potency [2] | outcome [3] | Potency [4] | Potency [7] | Potency [8] | Potency [9] | Potency [10] | Potency [11] | Potency [12] | Potency [13] | max response [14] 1.56% | Potency [15] | Potency [16] | Potency [17] | Potency [18] | Potency [19]

CCOP(=S)(Oc1ccc([N+](=O)[O-])cc1)c1ccccc1 (stereo not drawn)
inactive: Potency [1] | Potency [2] | outcome [3] | Potency [5] | Potency [7] | Potency [8] | Potency [9] | Potency [10] | Potency [11] | Potency [12] | Potency [13] | max response [14] 9.18% | Potency [15] | Potency [16] | Potency [17] | Potency [18]
active: activity change, positive = activation [6] 24.4%
